Laboratory results taken from PubChem BioAssay (NCATS).
Values joined by “and” are separate entries in the source; they are usually repeats but may differ in a detail not shown here. Identical values can stand only once. Inconclusive results are not listed. The source holds several records for some structures; these can differ, active in one and inactive in another. Active and inactive are the calls of the source. Calls come from the whole dose curve; as a rule, active = well fitted curve in the direction sought with a large enough effect; inconclusive = small, poorly fitted or top-dose-only effect, or another doubt; inactive = no such curve, though single readings can be large; an effect the other way counts as inactive or inconclusive.

Tests used:
[1] = Cell Viability - LYMP2-020 (AID 986); note: nearly all actives have a fitted effect of over 55% in size; note: potency is the fitted concentration of half-maximal effect
Method in brief: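 Human lymphoblastoid cells, 2500/well, were pre-incubated 5 hr at 37 C, then exposed to compounds for 24 hr at 37 C in complete medium. Intracellular ATP was read by CellTiter-Glo luminescence, and AC50 was derived by Hill fitting of concentration-response data.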

[2] = Cell Viability - LYMP2-022 (AID 987); note: nearly all actives have a fitted effect of over 55% in size; note: potency is the fitted concentration of half-maximal effect
Method in brief: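 Human lymphoblastoid cells, 2500/well, preincubated 5 hr at 37 C, then exposed to compounds over a concentration range for 24 hr at 37 C in complete medium. Viability read as intracellular ATP by CellTiter-Glo luminescence after 30 min at room temperature; AC50 from Hill fits.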

[3] = Cell Viability - LYMP2-024 (AID 988); note: nearly all actives have a fitted effect of over 60% in size; note: potency is the fitted concentration of half-maximal effect
Method in brief: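 Human lymphoblastoid cells (2500/well) in complete medium were preincubated 5 hr at 37 C, then exposed to compounds for 24 hr at 37 C. Intracellular ATP was read by CellTiter-Glo luminescence; AC50 from Hill-equation fits of concentration-response data.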

[4] = Cell Viability - LYMP2-026 (AID 989); note: nearly all actives have a fitted effect of over 50% in size; note: potency is the fitted concentration of half-maximal effect
Method in brief: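 Human lymphoblastoid cells (2500/well) in complete medium were preincubated 5 hr at 37 C, then exposed to compounds for 24 hr at 37 C. Cellular ATP was read by CellTiter-Glo luminescence; AC50 from Hill-equation fits of concentration-response data.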

[5] = Cell Viability - LYMP1-002 - Assay at 24 hr (AID 993); note: potency is the fitted concentration of half-maximal effect
Method in brief: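 Human lymphoblastoid LYMP1-002 cells, 2500/well in complete medium, were treated with compounds for 24 h at 37 C; intracellular ATP was read by CellTiter-Glo luminescence. AC50 values came from Hill-equation fits of qHTS concentration-response data.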

[6] = Cell Viability - LYMP1-002 - Assay at 40 hr (AID 994); note: nearly all actives have a fitted effect of over 60% in size; note: potency is the fitted concentration of half-maximal effect
Method in brief: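 Human lymphoblastoid cells, 2500/well in complete medium, were preincubated 5 hr at 37 C, then exposed to compounds for 40 hr at 37 C. Intracellular ATP was read by CellTiter-Glo luminescence after 30 min at room temperature; AC50 from Hill-equation fits.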

[7] = biological target: Alpha-galactosidase A (Homo sapiens) (UniProt P06280); assay: Counterscreen for Glucocerebrosidase Inhibitors: qHTS Assay for Human alpha-Galactosidase at pH 4.5 (AID 992)
Alpha-galactosidase A (Homo sapiens), sequence (P06280 whole entry, looked up): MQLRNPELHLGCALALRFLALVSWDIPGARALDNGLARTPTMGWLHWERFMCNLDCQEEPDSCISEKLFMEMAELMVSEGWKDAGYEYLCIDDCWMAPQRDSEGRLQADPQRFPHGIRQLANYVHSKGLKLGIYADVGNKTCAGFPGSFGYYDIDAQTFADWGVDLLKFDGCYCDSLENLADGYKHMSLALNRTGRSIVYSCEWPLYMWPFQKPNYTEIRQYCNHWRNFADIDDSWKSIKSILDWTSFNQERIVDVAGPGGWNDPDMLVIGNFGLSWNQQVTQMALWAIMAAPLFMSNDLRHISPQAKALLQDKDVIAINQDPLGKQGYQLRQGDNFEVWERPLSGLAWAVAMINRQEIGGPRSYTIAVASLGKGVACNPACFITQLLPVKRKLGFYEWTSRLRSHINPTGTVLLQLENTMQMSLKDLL
Method in brief: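 Quantitative HTS: compounds tested from 0.7 nM up to 77 uM against 2 nM enzyme with 80 uM 4-MU alpha-D-galactopyranoside. The 20 min room-temperature reaction is stopped with 1M NaOH/1M glycine, pH 10.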

[8] = biological target: alpha-glucosidase (Oryza sativa, rice) (UniProt Q653V4); assay: Counterscreen for Glucocerebrosidase Inhibitors: qHTS Assay for Rice alpha-Glucosidase at pH 5.0 (AID 997)
Method in brief: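 Rice alpha-glucosidase (4 nM final) with 400 uM 4-methylumbelliferyl-alpha-D-glucopyranoside in citrate buffer pH 5.0, 20 min at room temperature, stopped at pH 10; fluorescence 365/440 nm, compounds 0.7 nM–77 uM, AC50 from Hill fits.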

[9] = biological target: Alpha-galactosidase (Coffea arabica) (UniProt Q42656); assay: Counterscreen for Glucocerebrosidase Inhibitors: qHTS Assay for Coffee Bean alpha-Galactosidase at pH 5.9 (AID 998)
Alpha-galactosidase (Coffea arabica), sequence (Q42656 whole entry, looked up): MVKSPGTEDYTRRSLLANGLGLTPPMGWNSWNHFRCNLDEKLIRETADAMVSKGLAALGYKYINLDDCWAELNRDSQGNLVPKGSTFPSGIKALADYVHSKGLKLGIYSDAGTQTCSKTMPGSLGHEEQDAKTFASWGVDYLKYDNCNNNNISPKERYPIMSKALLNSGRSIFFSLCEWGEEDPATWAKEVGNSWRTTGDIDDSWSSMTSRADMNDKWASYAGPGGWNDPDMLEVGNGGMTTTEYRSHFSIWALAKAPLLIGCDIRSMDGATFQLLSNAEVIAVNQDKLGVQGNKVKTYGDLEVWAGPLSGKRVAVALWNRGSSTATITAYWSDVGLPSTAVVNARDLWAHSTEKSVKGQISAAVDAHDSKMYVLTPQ
Method in brief: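 Green coffee bean enzyme (2 nM final) was incubated with compounds (0.7 nM–77 uM) and 4-methylumbelliferyl alpha-D-galactopyranoside (80 uM) in citrate buffer pH 5.9, 20 min at room temperature. High-pH stop; fluorescence 365/440 nm; AC50 from Hill fits.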

Measured: Potency

O=C1C2CC=CCC2C(=O)N1SC(Cl)(Cl)Cl (configuration not stated)
active: [1] 3.16 µM and 5.01 µM | [2] 2 µM and 3.98 µM | [3] 1.58 µM and 3.16 µM | [4] 3.98 µM and 6.31 µM | [5] 7.94 µM | [6] 15.8 µM

CC(C)(C)c1cc(O)ccc1O
active: [1] 50.1 µM | [2] 50.1 µM and 39.8 µM | [3] 31.6 µM
inactive: [4] | [5] | [6]

CCS(=O)(=O)Nc1cccc(C(=C2CCCCC2)c2cnc[nH]2)c1
inactive: [7] | [8] | [9]

C[C@@H]1[C@@H]2Cc3ccc(O)cc3[C@@]1(C)CCN2CC1CC1
inactive: [7] | [8] | [9]

CC(C)(C)c1cc(C=C(C#N)C#N)cc(C(C)(C)C)c1O
inactive: [7] | [8] | [9]

O=C/C=C/c1ccccc1
not listed: [7] | [8] | [9]
inactive: all other assays above

C[C@H](N)CN1CCc2ccc(Br)cc21
inactive: [7] | [8] | [9]

C[C@H]1CC[C@@H]2[C@@H](C)[C@H]3[C@H](C[C@H]4[C@@H]5CC=C6CC(O[C@@H]7O[C@H](CO)[C@H](O)[C@H](O[C@@H]8O[C@H](CO)[C@@H](O)[C@H](O)[C@H]8O)[C@H]7O[C@H]7O[C@@H](C)[C@H](O)[C@@H](O)[C@H]7O)CC[C@]6(C)[C@H]5CC[C@]34C)N2C1 (some centres not stated)
inactive: [4]
active: [5] 25.1 µM | [6] 39.8 µM

CN1CCc2cc(O)cc3c2[C@H]1Cc1ccc(O)c(O)c1-3
inactive: [7] | [8] | [9]

CC(C)Nc1ccc(Nc2ccccc2)cc1
active: [1] 25.1 µM | [2] 15.8 µM | [3] 12.6 µM | [4] 39.8 µM | [5] 31.6 µM | [6] 50.1 µM

CC(C)CCON=O
not listed: [7] | [8] | [9]
inactive: all other assays above

ClCC1CO1 (configuration not stated)
inactive: [1] | [4] | [5] | [6]

CCCCCCCCOC(=O)c1ccccc1C(=O)OCCCCCCCC
not listed: [7] | [8] | [9]
inactive: all other assays above

O=C1CCO1
not listed: [7] | [8] | [9]
inactive: all other assays above

Clc1ccccc1Cl
not listed: [7] | [8] | [9]
inactive: all other assays above

C[C@]12CCC(=O)C[C@@H]1CC[C@@H]1[C@@H]2CC[C@]2(C)[C@@H](O)CC[C@@H]12
not listed: [7] | [8] | [9]
inactive: all other assays above

CCN(CCCl)Cc1ccccc1Br
inactive: [7] | [8] | [9]

CCCCCl
not listed: [7] | [8] | [9]
inactive: all other assays above

C[N+](C)(C)CCOC(=O)CBr
inactive: [7] | [8] | [9]

C[N+]1(C)[C@@H]2CC[C@H]1CC(OC(=O)c1c[nH]c3ccccc13)C2 (some centres not stated)
inactive: [7] | [8] | [9]

O=[N+]([O-])c1ccc2nc(N3CCNCC3)ccc2c1
inactive: [7] | [8] | [9]

Clc1ccc(N2C[C@H]3CC[C@@H](C2)N3)nn1
inactive: [7] | [8] | [9]

O=Cc1ccco1
not listed: [7] | [8] | [9]
inactive: all other assays above

CCCN1CCc2cc(O)cc3c2[C@H]1Cc1ccc(O)c(O)c1-3
inactive: [7] | [8] | [9]

Cc1c2ccncc2c(C)c2c1[nH]c1ccccc12
inactive: [7] | [8] | [9]

O=CC=O
not listed: [7] | [8] | [9]
inactive: all other assays above

Oc1cc(Cl)c(Cl)cc1Cl
inactive: [1] | [2] | [4] | [5] | [6]

[Cl-].[Cl-].[Hg+2]
active: [1] 3.16 µM | [3] 0.398 µM | [4] 20 µM | [5] 1.26 µM | [6] 3.16 µM

c1ccc2c(c1)[I+]c1ccccc1-2
inactive: [7] | [8] | [9]

NC(=O)CI
inactive: [7] | [8]

N#CCCN
inactive: [7] | [8] | [9]

C[N+]1(C)CCC(OC(=O)C(c2ccccc2)c2ccccc2)CC1
inactive: [9]

O=[N+]([O-])c1ccc(F)c([N+](=O)[O-])c1
inactive: [1] | [4] | [5] | [6]

[O]=[Cr](=[O])([OH])[O][Cr](=[O])(=[O])[OH]
inactive: [5]
inactive and 39.8 µM (active): [6]
active: [1] 15.8 µM and 10 µM | [2] 10 µM and 12.6 µM and 7.94 µM | [3] 12.6 µM and 15.8 µM and 10 µM | [4] 15.8 µM and 20 µM and 12.6 µM

COc1ccc2c(c1)/C(=C/c1cnc[nH]1)C(=O)N2
inactive: [7] | [8] | [9]
